From PubChem BioAssay
The source made the active and inactive calls. Unless noted, no rule for the calls is given here.

Legend:
[1] = resazurin metabolic signal in HepG2 cells – cell-based, resazurin fluorescence, 24 h, PK04 Diversity Set, profiling panel (AID 1172); settings: HepG2 viability, higher = more signal
[2] = budding yeast growth changes without added modifier – OD600, strain BY4716, 24 h, basal condition, primary screen (AID 1173); settings: S. cerevisiae BY4716 growth, OD600, 24 h; higher = more signal, called active from +8 up or from −8 down
[3] = viability profiling in MM1S myeloma cells – cell-based, resazurin fluorescence, basal, 24 h, PK04 Diversity Set, profiling panel (AID 1174); settings: higher = more signal, called active from +8 up or from −8 down;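 also: MM1S multiple myeloma cell line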
[4] = target: Dihydroorotate dehydrogenase (quinone), mitochondrial (Plasmodium falciparum (isolate 3D7)) (UniProt Q08210); test: inhibition of P. falciparum DHODH – biochemical, C-terminal His tag, absorbance 600 nm, primary screen (AID 1175); settings: PfDHODH enzyme, DCIP absorbance 600 nm; higher = more signal, called active from +8 up or from −8 down;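 also: recombinant parasite enzyme with a five histidine tag at its C terminus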
[5] = inhibition of PAO1 biofilm formation – strain PAO1, LB-PBS medium, absorbance 600 nm, primary screen (AID 1176); settings: P. aeruginosa PAO1 growth/biofilm, A600, 12 h; higher = more signal
[6] = growth modulation of vineyard yeast isolate – strain RM11-1a, OD600, basal, 24 h, primary screen (AID 1177);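 also: cultures grown under basal conditions with no added stressor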; settings: S. cerevisiae RM11-1a growth, OD600, 24 h; higher = more signal, called active from +8 up or from −8 down
[7] = growth of efflux-deficient E. coli DRC39 – strain DRC39, OD650, 24 h, E. coli filamentation inducers, primary screen (AID 1178);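 also: growth measured as culture turbidity by optical density at 650 nm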; settings: E. coli DRC39 acrAB, higher = more signal, called active from +8 up or from −8 down
[8] = growth of efflux-deficient E. coli DRC39 – strain DRC39, OD650, 48 h, E. coli filamentation inducers, primary screen (AID 1179);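 also: screen aims at cell division blockers that make cells filament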; settings: E. coli DRC39 delta-acrAB growth, higher = more signal, called active from +8 up or from −8 down
[9] = viability profiling in RPMI8226 myeloma cells – cell-based, resazurin fluorescence, basal, 24 h, PK04 Diversity Set, profiling panel (AID 1180); settings: higher = more signal;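 also: RPMI8826 multiple myeloma cell line at 5000 cells per well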
[10] = target: E3 ubiquitin-protein ligase XIAP (Homo sapiens) (UniProt P98170); test: small molecules binding XIAP protein – biophysical, small-molecule microarray, fluorescence 635 nm, primary screen (AID 1181); settings: higher = more signal;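 also: score merges 667 nm emission and signal to noise over triplicate slides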
[11] = system: XIP peptide (Xip251-270) binding; test: XIP fragment 251-270 binding compounds – biochemical, small-molecule microarray, fluorescence 635/667 nm, 0.1 µg/mL protein, primary screen (AID 1182); settings: fluorescent protein binding, 635 nm, higher = more signal, called active from +8 up or from −8 down
XIP peptide (Xip251-270) = test: compounds binding XIP fragment 251-270 – biochemical, small-molecule microarray, fluorescence 635/667 nm, 0.5 µg/mL protein, primary screen (AID 1183); settings: fluorescence 635 nm, higher = more signal
[12] = blood-stage malaria parasite viability loss – strain 3D7, DAPI fluorescence, 100 nL, primary screen (AID 1184);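 also: parasites grown inside human red blood cells in medium with human serum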; settings: P. falciparum 3D7 growth, 3 d, higher = more signal
[13] = target: Homeobox protein Hox-A13 (Mus musculus) (UniProt Q62424); test: disruptors of Hoxa13 oligonucleotide interaction – biochemical, fluorescence polarization, labeled oligonucleotide, primary screen (AID 1185); settings: Hoxa13:DNA binding, 15 min, higher = more signal, called active from +8 up or from −8 down
[14] = blockers of DNA damage checkpoint Chk1 activation – imaging, HeLa, hydroxyurea, phospho-Chk1 antibody, percent positive cells, primary screen (AID 1186); settings: hydroxyurea-induced phospho-Chk1 immunofluorescence imaging, higher = more signal
[15] = blockers of DNA damage checkpoint Chk1 activation – imaging, HeLa, hydroxyurea, phospho-Chk1 nuclear intensity, primary screen (AID 1187); settings: hydroxyurea-induced phospho-Chk1 immunofluorescence imaging, higher = more signal

Chain of E3 ubiquitin-protein ligase XIAP (Homo sapiens) (P98170 whole entry, looked up, the tested form may be a part): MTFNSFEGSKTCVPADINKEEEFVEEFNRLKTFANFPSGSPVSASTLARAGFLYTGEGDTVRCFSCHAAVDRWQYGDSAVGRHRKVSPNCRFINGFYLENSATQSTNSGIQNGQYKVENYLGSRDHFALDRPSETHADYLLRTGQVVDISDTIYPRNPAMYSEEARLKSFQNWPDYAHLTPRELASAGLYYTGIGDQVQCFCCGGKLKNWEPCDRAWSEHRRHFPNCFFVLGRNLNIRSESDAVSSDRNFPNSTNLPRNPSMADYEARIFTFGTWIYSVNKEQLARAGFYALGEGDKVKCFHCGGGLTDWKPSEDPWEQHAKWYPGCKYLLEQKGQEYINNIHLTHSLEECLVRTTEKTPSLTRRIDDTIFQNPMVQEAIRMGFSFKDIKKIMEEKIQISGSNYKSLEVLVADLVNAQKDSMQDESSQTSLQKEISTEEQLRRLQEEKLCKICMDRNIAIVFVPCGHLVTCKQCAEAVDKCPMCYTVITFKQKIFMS
Chain of Dihydroorotate dehydrogenase (quinone), mitochondrial (Plasmodium falciparum (isolate 3D7)) (Q08210 whole entry, looked up): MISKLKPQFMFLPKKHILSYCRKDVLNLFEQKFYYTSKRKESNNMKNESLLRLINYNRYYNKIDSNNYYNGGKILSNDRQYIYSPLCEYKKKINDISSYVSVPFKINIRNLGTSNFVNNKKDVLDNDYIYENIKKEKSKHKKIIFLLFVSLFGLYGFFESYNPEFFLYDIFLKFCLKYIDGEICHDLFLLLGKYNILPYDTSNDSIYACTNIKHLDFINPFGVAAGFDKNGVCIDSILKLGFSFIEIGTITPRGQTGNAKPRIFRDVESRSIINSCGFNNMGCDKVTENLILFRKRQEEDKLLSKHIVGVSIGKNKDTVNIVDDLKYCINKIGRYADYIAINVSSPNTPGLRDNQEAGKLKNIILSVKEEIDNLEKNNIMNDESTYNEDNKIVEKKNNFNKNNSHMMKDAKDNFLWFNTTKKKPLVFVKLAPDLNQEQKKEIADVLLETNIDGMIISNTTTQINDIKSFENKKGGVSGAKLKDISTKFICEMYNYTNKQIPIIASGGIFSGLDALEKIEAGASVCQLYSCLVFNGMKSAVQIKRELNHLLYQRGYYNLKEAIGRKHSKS
Chain of Homeobox protein Hox-A13 (Mus musculus) (Q62424 whole entry, looked up): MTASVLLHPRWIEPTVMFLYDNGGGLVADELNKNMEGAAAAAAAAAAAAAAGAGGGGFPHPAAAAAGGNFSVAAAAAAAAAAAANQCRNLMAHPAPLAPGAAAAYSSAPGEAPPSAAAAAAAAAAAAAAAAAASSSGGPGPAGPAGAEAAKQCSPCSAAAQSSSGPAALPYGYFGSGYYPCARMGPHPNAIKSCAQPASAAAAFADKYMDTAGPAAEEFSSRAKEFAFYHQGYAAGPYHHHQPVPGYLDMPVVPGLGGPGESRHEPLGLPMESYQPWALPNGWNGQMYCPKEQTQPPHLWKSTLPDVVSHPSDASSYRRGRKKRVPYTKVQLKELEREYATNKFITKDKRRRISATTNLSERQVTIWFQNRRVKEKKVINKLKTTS

| Structure (SMILES) | z-score [1] | z-score [2] | z-score [3] | composite z-score [4] | z-score [5] | z-score [6] | z-score [7] | z-score [8] | z-score [9] | composite z-score [10] | composite z-score [11] | composite z-score (XIP peptide (Xip251-270)) | z-score [12] | z-score [13] | z-score [14] | z-score [15] |
| --- | --- | --- | --- | --- | --- | --- | --- | --- | --- | --- | --- | --- | --- | --- | --- | --- |
| CN(C)CCCNC(=O)[C@@H]1c2ccccc2C(=O)N(Cc2ccccc2Cl)[C@H]1c1ccc(CO)cc1 | 0.248 | -0.433 (inactive) | 0.608 (inactive) | 0.411 (inactive) | 0.0561 (inactive) | -0.39 (inactive) | 0.206 (inactive) | -0.2 (inactive) | 0.179 | -0.02 | 0.596 (inactive) | 0.285 | -0.424 | -2.58 (inactive) | 0.0357 (inactive) | 0.0322 (inactive) |
| [N-]=[N+]=NCc1ccccc1C[C@@]1(C(=O)N2CCOCC2)N=C(c2ccc(OCCCO)cc2)O[C@@H]1c1ccccc1 | -0.932 | -2.93 (inactive) | -4.83 (inactive) | 0.192 (inactive) | 0.593 (inactive) | -0.0165 (inactive) | 0.834 (inactive) | -0.274 (inactive) | -4.29 | 0.284 | 0.761 (inactive) | 0.74 | -2.73 | -4.1 (inactive) | 0.123 (inactive) | 0.608 (inactive) |
| CC(C)[Si](C#CCCCC#N)(O[C@H](c1ccccc1)c1cn([C@H](CO)Cc2ccccc2)nn1)C(C)C | 0.374 | -9.13 (active) | 0.288 (inactive) | -0.804 (inactive) | 1.44 (inactive) | -1.8 (inactive) | 0.178 (inactive) | 0.362 (inactive) | 0.289 | -0.111 | 0.0339 (inactive) | 0.283 | 0.0921 | -0.999 (inactive) | -0.43 (inactive) | -1.05 (inactive) |
| COc1ccc(-c2nc(-c3ccccc3)c3c(c2C)CO[Si]3(C(C)C)C(C)C)cn1 | 0.539 | 0.232 (inactive) | 0.151 (inactive) | 0.366 (inactive) | 1.35 (inactive) | -0.278 (inactive) | -0.512 (inactive) | -0.329 (inactive) | -0.82 | -0.0943 | -0.447 (inactive) | -0.447 | 0.193 | -3.37 (inactive) | 0.0411 (inactive) | 0.126 (inactive) |
| C#CCN([C@@H](Cc1ccc(O)cc1)C(=O)OC)[C@@H](/C=C/C1CC1)[C@H](O)Cc1ccccc1 | -1.12 | -2.71 (inactive) | -0.758 (inactive) | -0.228 (inactive) | -0.672 (inactive) | -0.136 (inactive) | -0.933 (inactive) | -0.737 (inactive) | -0.61 | 0.798 | -0.297 (inactive) | -0.331 | 0.501 | -7.49 (inactive) | -0.453 (inactive) | -0.368 (inactive) |
| COC(=O)[C@H](Cc1ccccc1)N1CC(/C=C/C2CC2)=C[C@H]1[C@H](O)Cc1ccccc1 | -0.57 | -2.67 (inactive) | -3.01 (inactive) | -0.258 (inactive) | 0.188 (inactive) | -0.55 (inactive) | -0.0993 (inactive) | -0.0274 (inactive) | -2.71 | -0.102 | 0.444 (inactive) | 0.337 | -1.65 | -5.54 (inactive) | -0.45 (inactive) | -0.749 (inactive) |
| CN(C)C(=O)C1N=C(c2ccc(OCCCO)cc2)N(c2ccccc2)O1 (stereo not drawn) | 0.244 | -1.29 (inactive) | 0.689 (inactive) | -1.01 (inactive) | -0.841 (inactive) | 0.353 (inactive) | 1.16 (inactive) | 1.56 (inactive) | 0.271 | -0.181 | 0.94 (inactive) | 0.62 | 0.639 | -1.46 (inactive) | -0.823 (inactive) | -0.846 (inactive) |
| CCOC(=O)C1=CC[C@@H](c2ccccc2C(F)(F)F)N(S(=O)(=O)c2ccc(C)cc2)[C@H]1c1ccc(C#N)cc1 | -0.0666 | 1.02 (inactive) | -1.39 (inactive) | -0.0408 (inactive) | 1.01 (inactive) | -0.171 (inactive) | -0.534 (inactive) | 0.312 (inactive) | -0.823 | -0.0172 | 0.205 (inactive) | 0.534 | -2.2 | -0.224 (inactive) | 0.479 (inactive) | -0.581 (inactive) |
